We go through 33 molecules from paper PMC9911399, “Two distinct binding modes provide the RNA-binding protein RbFox with extraordinary sequence specificity”.

Changes are numbered by the printed parent chain; changes in the protein carry UniProt numbers. In all, about 16,000 sequences were measured (“ka relative to ugcaugu”: median about 0.0091, highest 2% from about 0.032 on). The entries come from a sample that favours the highest values as a whole.

To fix the notation:
T1: RBFOX1 RRM (Homo sapiens, UniProt Q9NWB1 109-208)
T1 sequence: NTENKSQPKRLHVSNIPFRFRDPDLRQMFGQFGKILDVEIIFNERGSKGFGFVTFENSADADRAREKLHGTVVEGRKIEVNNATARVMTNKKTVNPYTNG

B1: GUAGAGU (DNA:RNA)
RNA: GGGAGACCGGAAUUCAGAUUGUCCGUAGAGUUUAAAUCCCGUCGUAGCCACCA
DNA 1: CAATCTGAATTCCGGTCTCCC
DNA 2: TGGTGGCTACGACGGGATT
B2: CUGACUG (DNA:RNA)
RNA: B1 RNA with G25C, A27G, G28A, A29C, G30U, U31G
DNA 1: CAATCTGAATTCCGGTCTCCC
DNA 2: TGGTGGCTACGACGGGATT
B3: GCCUGAC (DNA:RNA)
RNA: B1 RNA with U26C, A27C, G28U, A29G, G30A, U31C
DNA 1: CAATCTGAATTCCGGTCTCCC
DNA 2: TGGTGGCTACGACGGGATT
B4: UGACUGA (DNA:RNA)
RNA: B1 RNA with G25U, U26G, G28C, A29U, U31A
DNA 1: CAATCTGAATTCCGGTCTCCC
DNA 2: TGGTGGCTACGACGGGATT
B5: GCCAGAC (DNA:RNA)
RNA: B1 RNA with U26C, A27C, G28A, A29G, G30A, U31C
DNA 1: CAATCTGAATTCCGGTCTCCC
DNA 2: TGGTGGCTACGACGGGATT
B6: UGACUUG (DNA:RNA)
RNA: B1 RNA with G25U, U26G, G28C, A29U, G30U, U31G
DNA 1: CAATCTGAATTCCGGTCTCCC
DNA 2: TGGTGGCTACGACGGGATT
B7: UCCUGAC (DNA:RNA)
RNA: GGGAGACCGGAAUUCAGAUUGUCCUCCUGACUUAAAUCCCGUCGUAGCCACCA
DNA 1: CAATCTGAATTCCGGTCTCCC
DNA 2: TGGTGGCTACGACGGGATT
B8: UGACCGU (DNA:RNA)
RNA: B1 RNA with G25U, U26G, G28C, A29C
DNA 1: CAATCTGAATTCCGGTCTCCC
DNA 2: TGGTGGCTACGACGGGATT
B9: UGACUGG (DNA:RNA)
RNA: B1 RNA with G25U, U26G, G28C, A29U, U31G
DNA 1: CAATCTGAATTCCGGTCTCCC
DNA 2: TGGTGGCTACGACGGGATT
B10: GCCUGAA (DNA:RNA)
RNA: B7 RNA with U25G, C31A
DNA 1: CAATCTGAATTCCGGTCTCCC
DNA 2: TGGTGGCTACGACGGGATT
B11: UGACUGC (DNA:RNA)
RNA: B1 RNA with G25U, U26G, G28C, A29U, U31C
DNA 1: CAATCTGAATTCCGGTCTCCC
DNA 2: TGGTGGCTACGACGGGATT
B12: UGACUGU (DNA:RNA)
RNA: B1 RNA with G25U, U26G, G28C, A29U
DNA 1: CAATCTGAATTCCGGTCTCCC
DNA 2: TGGTGGCTACGACGGGATT
B13: UGCUGAC (DNA:RNA)
RNA: B7 RNA with C26G
DNA 1: CAATCTGAATTCCGGTCTCCC
DNA 2: TGGTGGCTACGACGGGATT
B14: CGAGAAA (DNA:RNA)
RNA: B1 RNA with G25C, U26G, G30A, U31A
DNA 1: CAATCTGAATTCCGGTCTCCC
DNA 2: TGGTGGCTACGACGGGATT
B15: GAUAUCG (DNA:RNA)
RNA: B1 RNA with U26A, A27U, G28A, A29U, G30C, U31G
DNA 1: CAATCTGAATTCCGGTCTCCC
DNA 2: TGGTGGCTACGACGGGATT
B16: GGCGCCU (DNA:RNA)
RNA: B1 RNA with U26G, A27C, A29C, G30C
DNA 1: CAATCTGAATTCCGGTCTCCC
DNA 2: TGGTGGCTACGACGGGATT
B17: UGCCCAG (DNA:RNA)
RNA: B7 RNA with C26G, U28C, G29C, C31G
DNA 1: CAATCTGAATTCCGGTCTCCC
DNA 2: TGGTGGCTACGACGGGATT
B18: UGCGAGG (DNA:RNA)
RNA: B1 RNA with G25U, U26G, A27C, U31G
DNA 1: CAATCTGAATTCCGGTCTCCC
DNA 2: TGGTGGCTACGACGGGATT
B19: GUAGCGU (DNA:RNA)
RNA: B1 RNA with A29C
DNA 1: CAATCTGAATTCCGGTCTCCC
DNA 2: TGGTGGCTACGACGGGATT
B20: UUUAAGG (DNA:RNA)
RNA: B1 RNA with G25U, A27U, G28A, U31G
DNA 1: CAATCTGAATTCCGGTCTCCC
DNA 2: TGGTGGCTACGACGGGATT
B21: GUCUUAG (DNA:RNA)
RNA: B7 RNA with U25G, C26U, G29U, C31G
DNA 1: CAATCTGAATTCCGGTCTCCC
DNA 2: TGGTGGCTACGACGGGATT
B22: UGCAGAA (DNA:RNA)
RNA: B7 RNA with C26G, U28A, C31A
DNA 1: CAATCTGAATTCCGGTCTCCC
DNA 2: TGGTGGCTACGACGGGATT
B23: UUCAUGC (DNA:RNA)
RNA: B7 RNA with C26U, U28A, G29U, A30G
DNA 1: CAATCTGAATTCCGGTCTCCC
DNA 2: TGGTGGCTACGACGGGATT
B24: UGCAUGC (DNA:RNA)
RNA: B7 RNA with C26G, U28A, G29U, A30G
DNA 1: CAATCTGAATTCCGGTCTCCC
DNA 2: TGGTGGCTACGACGGGATT
B25: UGAUUCA (DNA:RNA)
RNA: B7 RNA with C26G, C27A, G29U, A30C, C31A
DNA 1: CAATCTGAATTCCGGTCTCCC
DNA 2: TGGTGGCTACGACGGGATT
B26: UGCAUAA (DNA:RNA)
RNA: B7 RNA with C26G, U28A, G29U, C31A
DNA 1: CAATCTGAATTCCGGTCTCCC
DNA 2: TGGTGGCTACGACGGGATT
B27: UGAUGCA (DNA:RNA)
RNA: B7 RNA with C26G, C27A, A30C, C31A
DNA 1: CAATCTGAATTCCGGTCTCCC
DNA 2: TGGTGGCTACGACGGGATT
B28: UUCAUGG (DNA:RNA)
RNA: B1 RNA with G25U, A27C, G28A, A29U, U31G
DNA 1: CAATCTGAATTCCGGTCTCCC
DNA 2: TGGTGGCTACGACGGGATT
B29: UGCAUGA (DNA:RNA)
RNA: B7 RNA with C26G, U28A, G29U, A30G, C31A
DNA 1: CAATCTGAATTCCGGTCTCCC
DNA 2: TGGTGGCTACGACGGGATT
B30: UGCGUGG (DNA:RNA)
RNA: B1 RNA with G25U, U26G, A27C, A29U, U31G
DNA 1: CAATCTGAATTCCGGTCTCCC
DNA 2: TGGTGGCTACGACGGGATT
B31: AGAUGCA (DNA:RNA)
RNA: B7 RNA with U25A, C26G, C27A, A30C, C31A
DNA 1: CAATCTGAATTCCGGTCTCCC
DNA 2: TGGTGGCTACGACGGGATT
B32: UGCAUGG (DNA:RNA)
RNA: B7 RNA with C26G, U28A, G29U, A30G, C31G
DNA 1: CAATCTGAATTCCGGTCTCCC
DNA 2: TGGTGGCTACGACGGGATT
B33: GUCCUGC (DNA:RNA)
RNA: B1 RNA with A27C, G28C, A29U, U31C
DNA 1: CAATCTGAATTCCGGTCTCCC
DNA 2: TGGTGGCTACGACGGGATT

This test has as its target T1, RBFOX1 RRM. Briefly: EMSA; HiTS-Eq, 1 nM pool, 10 min; buffer printed only for the single-RNA assays: 10 mM Tris pH 7.5, 150 mM NaCl, 3.4 mM EDTA, 0.001% NP-40, 30 C. The following applies: tags: His6 N-terminal (pET28a); label: 5' 32P. The gist of the method: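 These values rest on relative association constants, computed from read-count changes of each RNA species versus the control reaction and normalised to the cognate motif. Reads came from free RNA recovered by 8% native PAGE after purified RbFox RRM (wild type or mutant) at increasing concentrations was equilibrated for 10 min in 50 µL with 1 nM of a 5′-radiolabelled pool with 7 randomized nucleotides and DNA-annealed flanks.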
On the technique in general: A gel shift assay detects complexes by their altered migration in electrophoresis.
On to B1, for which the binding signal is 0.0112 KA relative to UGCAUGU. With B2, the binding signal is 0.0302 KA relative to UGCAUGU.

As for B3, the binding signal was 0.0331 KA relative to UGCAUGU. For the molecule B4, the binding signal is 0.0256 KA relative to UGCAUGU. B5: the binding signal is 0.0114 KA relative to UGCAUGU. For B6, the binding signal is 0.0454 KA relative to UGCAUGU. Regarding B7, the binding signal was 0.0129 KA relative to UGCAUGU. As for B8, the binding signal was 0.0185 KA relative to UGCAUGU.

On to B9, for which the binding signal is 0.0284 KA relative to UGCAUGU. For B10 the value was 0.0276 KA relative to UGCAUGU; for B11, 0.039 KA relative to UGCAUGU; for B12, 0.032 KA relative to UGCAUGU. For the molecule B13, the binding signal is 0.0249 KA relative to UGCAUGU. As to B14, the binding signal was 0.00724 KA relative to UGCAUGU.

In the case of B15, the binding signal is 0.0155 KA relative to UGCAUGU. For B16, the binding signal is 0.00816 KA relative to UGCAUGU. For B17 the value was 0.0164 KA relative to UGCAUGU; for B18, 0.0231 KA relative to UGCAUGU; for B19, 0.0174 KA relative to UGCAUGU. Turning to B20, the binding signal was 0.0043 KA relative to UGCAUGU.

For B21, the binding signal is 0.0121 KA relative to UGCAUGU. B22: the binding signal was 0.0113 KA relative to UGCAUGU.

As for B23, the binding signal was 0.0106 KA relative to UGCAUGU. As for B24, the binding signal was 1.02 KA relative to UGCAUGU.

As for B25, the binding signal was 0.0154 KA relative to UGCAUGU. To B26 belongs 0.00891 KA relative to UGCAUGU; to B27, 0.0332 KA relative to UGCAUGU.

For the molecule B28, the binding signal is 0.00704 KA relative to UGCAUGU.

Turning to B29, the binding signal is 0.913 KA relative to UGCAUGU. To B30 belongs 0.0211 KA relative to UGCAUGU; to B31, 0.0164 KA relative to UGCAUGU; to B32, 0.965 KA relative to UGCAUGU. To B33 belongs 0.0203 KA relative to UGCAUGU.
